Measured values taken from PubChem BioAssay.
Several values for one entry are separate records, joined by “and”; a condition that tells them apart may be missing. Identical values can stand only once. Activity calls are given as the source filed them. Unless noted, no rule for the calls is given here.

Columns and labels:
[1] = glutamate transport activators, MN-1 cells, MN-1 cell line (AID 1612); details: MN-1 motor neuron cells, stronger effect = higher value;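 also: tested at 1 µM final; 0% = mean of DMSO vehicle wells on each plate; positive means more glutamate uptake than control and negative means less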
[2] = GFP-Q80 aggregate reduction, neuronal-like cells, cell-based, NGF-treated PC12, GFPQ80 (AID 1614); details: PC12 NGF-treated GFP-polyQ80 inclusion reduction;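 also: lower means fewer inclusions and 0 means no inclusions at all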
[3] = 75Q-TubH aggregate inhibition, S. cerevisiae, yeast (AID 1616); details: S. cerevisiae 75Q-TubH polyglutamine aggregation suppression; stronger effect = higher value
[4] = compounds altering circadian rhythm period length – cell-based, LOPAC library, luminescence reporter (AID 2774); details: circadian reporter cells, at 7 µM, actives lie on both sides;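 also: values are relative to mean of DMSO wells on each plate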
[5] = compounds altering viability of human ES cells (AID 493140); details: human embryonic stem cell survival screen; stronger effect = higher value;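 also: cells exposed to compounds for four days before counting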
[6] = P. berghei load reduction in hepatocytes – cell-based, HepG2, luciferase luminescence, HepG2 viability, primary screen (AID 624349; in the data active = parasite load remaining mostly below about 12%, no sharp cut-off; inactive = mostly above about 10%;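 also: 100% = mean of DMSO negative control wells on the same plate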); details: P. berghei liver stage in HepG2, luciferase luminescence, concentration not given here; parasite load remaining: stronger effect = lower value; viability: measured here: HepG2 viability without parasites
[7] = test system: Hepatitis C virus NS3 helicase; experiment: blockers of NS3h binding to ssDNA – biochemical, fluorescence polarization, LOPAC1280 library, primary screen (AID 687035; in the data active = inhibition above about 37%); details: Purified HCV NS3 helicase, Cy5-dT15 ssDNA binding fluorescence polarization; stronger effect = higher value; concentration not given here
[8] = compounds altering Cy5-DNA-NS3h complex signal – biochemical, LOPAC1280, artefact control for HCV NS3 helicase inhibitor project (AID 687037); details: Cy5-DNA-NS3h complex fluorescence interference counterscreen
[9] = Wnt pathway potentiators raising nuclear beta-catenin – imaging, WNT3A-conditioned medium, mouse C2C12, NPC library, primary screen (AID 1117326; in the data active = nuclear beta-catenin stimulation mostly above about 4.2%, no sharp cut-off; inactive = mostly below about 10%); details: stronger effect = higher value
[10] = test system: Hepatitis C virus NS3 helicase; experiment: blockers of NS3h binding to DNA – biochemical, fluorescence polarization, NIH Clinical Collection, primary screen (AID 743270); details: NS3 helicase binding to Cy5-dT15 DNA, stronger effect = higher value, concentration not given here
[11] = target: Single-stranded DNA-binding protein (Escherichia coli (strain K12)) (UniProt P0AGE0); experiment: SSB-ssDNA binding inhibitors – biochemical, fluorescence polarization, NIH Clinical Collection, counter-screen for HCV NS3 helicase inhibitor project (AID 743271; in the data active = inhibition above about 28%); details: E. coli SSB-DNA binding, stronger effect = higher value, concentration not given here
[12] = compounds distorting NS3 helicase fluorescence signal – biochemical, NIH Clinical Collection, artefact control for HCV NS3 helicase inhibitor project (AID 743272); details: fluorescence interference counterscreen, HCV NS3 helicase assay; stronger effect = lower value;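 also: HCV NS3 helicase with a Cy5 labelled single stranded DNA probe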
[13] = signal quenchers or enhancers, Cy5 substrate/SSB – biochemical, NIH Clinical Collection, E. coli SSB, artefact control for HCV NS3 helicase inhibitor project (AID 743268); details: Cy5-oligo bound E. coli SSB, fluorescence interference
[14] = test system: Neuropilin-2 / VEGF-C interaction (human); experiment: small molecules blocking Neuropilin-2/VEGF-C interaction – biochemical, microplate binding format, z-score (AID 743281); details: microplate NRP2/VEGF-C binding assay; stronger effect = lower value

| Structure (SMILES) | glutamate uptake change [1] [%] | inclusion score [2] | aggregation suppression score [3] | period change [4] | survival [5] | parasite load remaining [6] | viability [6] | inhibition [7] | fluorescence ratio (interference) [8] | nuclear beta-catenin stimulation ([9]; at 10 µM) | nuclear beta-catenin stimulation ([9]; stimulation, at 2 µM) [%] | inhibition [10] | inhibition [11] | fluorescence ratio [12] | fluorescence ratio [13] | z-score [14] |
| --- | --- | --- | --- | --- | --- | --- | --- | --- | --- | --- | --- | --- | --- | --- | --- | --- |
| C=CCc1ccccc1OCC(O)CNC(C)C (configuration not stated) | -6.27 | 2 | 1.42 | 0.15 h (inactive) | 7.25 (inactive) | 48.8% (inactive) and 53.9% (inactive) and 74.6% (inactive) | 101% and 91.5% and 140% | -4% (inactive) | 1 (inactive) | 0.1% (inactive) | -0.5 | – | – | – | – | – |
| CN1CCN(CC(=O)N2c3ccccc3C(=O)Nc3cccnc32)CC1 | -10.6 | 2.5 | 1.19 | 0.09 h (inactive) | 8.33 (inactive) | – | – | -1% (inactive) | 1 (inactive) | 1.7% (inactive) | -0.5 | – | – | – | – | – |
| N[C@@H](Cc1ccc(O)c(O)c1)C(=O)O | -2.7 | 2 | 1.67 | 0.105 h (inactive) | 9.67 (inactive) | – | – | 1% (inactive) | 1 (inactive) | 1% (inactive) | -0.9 | – | – | – | – | – |
| COc1ccc2[nH]cc(CCNC(C)=O)c2c1 | 7.67 | 2 | 1.76 | -0.21 h (inactive) | 15.4 (inactive) | – | – | -3% (inactive) | 1 (inactive) | 0.2% (inactive) | -0.2 | – | – | – | – | – |
| CS(=O)(=O)Nc1ccc([N+](=O)[O-])cc1Oc1ccccc1 | -10.7 | 2 | 0.728 | 0.17 h (inactive) | 16.8 (inactive) | – | – | -3% (inactive) | 1 (inactive) | 0.4% (inactive) | -0.6 | – | – | – | – | – |
| CCn1cc(C(=O)O)c(=O)c2cc3c(cc21)OCO3 | 5.71 | 2 | 1.09 | 0.16 h (inactive) | 33.2 (inactive) | – | – | -1% (inactive) | 1 (inactive) | 0.2% (inactive) | 0.8 | – | – | – | – | – |
| O=c1c(O)c(-c2ccc(O)c(O)c2)oc2cc(O)cc(O)c12 | 12.9 | 1 | 1.03 | -0.025 h (inactive) | 4.17 (inactive) and 87 (inactive) | 49.9% (inactive) and 67.9% (inactive) | 108% and 73.7% | 2% (inactive) | 0.9 (inactive) | 2.6% (inactive) | 1.7 | – | – | – | – | – |
| Cc1cc(C(C)(C)C)c(O)c(C)c1CC1=NCCN1 | -22.6 | 2 | 1.13 | -0.09 h (inactive) | 18.8 (inactive) | – | – | -6% (inactive) | 0.9 (inactive) | 1.6% (inactive) | 2.7 | – | – | – | – | – |
| CN1Cc2c(N)cccc2C(c2ccccc2)C1 (configuration not stated) | -14.3 | 2 | 1.65 | -0.06 h (inactive) | 19.8 (inactive) | – | – | – | 1 (inactive) | 3.1% (inactive) | 1.5 | – | – | – | – | – |
| COCCc1ccc(OCC(O)CNC(C)C)cc1 (configuration not stated) | -0.51 | 2 | 0.579 | 0.045 h (inactive) | 15.4 (inactive) | – | – | 1% (inactive) | 1 (inactive) | 0.8% (inactive) | 1.6 | – | – | – | – | – |
| CCN(CC)CCOCCOC(=O)C1(c2ccccc2)CCCC1 | 7.48 | 1.5 | 1.37 | 0.125 h (inactive) | 5.08 (inactive) | – | – | 0% (inactive) | 1 (inactive) | -0.6% (inactive) | -0.4 | – | – | – | – | – |
| O=C1CC2(CCCC2)CC(=O)N1CCCCN1CCN(c2ncccn2)CC1 | 15.2 | 2 | 1.24 | -0.08 h (inactive) | 4 (inactive) | – | – | 0% (inactive) | 1 (inactive) | 0.7% (inactive) | 2.6 | -6.82% (inactive) | 1.05% (inactive) | 1.03 (inactive) | – | – |
| COc1ccc(CCN(C)CCCC(C#N)(c2ccc(OC)c(OC)c2)C(C)C)cc1OC (configuration not stated) | 24.7 | 2 | 1.45 | 0.12 h (inactive) | 22.4 (inactive) | – | – | -3% (inactive) | 1 (inactive) | 0.2% (inactive) | 0.5 | – | – | – | – | – |
| CN(C)CCC(c1ccccc1)c1ccccn1 (configuration not stated) | 24.1 | 2 | 1.23 | -0.08 h (inactive) | 15 (inactive) | – | – | -1% (inactive) | 0.9 (inactive) | 0.4% (inactive) | 1.1 | – | – | – | – | – |
| Cn1cnc2c1c(=O)[nH]c(=O)n2C | -19.3 | 1.5 | 1.09 | -0.055 h (inactive) | 3.33 (inactive) | 101% (inactive) and 137% (inactive) and 62.6% (inactive) | 101% and 74.3% and 103% | -5% (inactive) | 1 (inactive) | 0.9% (inactive) | 1 | – | – | – | – | – |
| O=C(O)CCCCCCCC(=O)O | 4.35 | 2 | 0.919 | 0.115 h (inactive) | – | 102% (inactive) and 78.4% (inactive) | 69% and 83.5% | 0% (inactive) | 0.9 (inactive) | 0.3% (inactive) | -0.5 | – | – | – | – | – |
| CCC1(C)CC(=O)NC1=O (configuration not stated) | -2.95 | 2 | 1.06 | 0.01 h (inactive) | 28.8 (inactive) | – | – | 0% (inactive) | 1 (inactive) | 0.2% (inactive) | -0.3 | – | – | – | – | – |
| CN1CCC(=C2c3ccccc3CC(=O)c3sccc32)CC1 | 0.39 | 2 | 1.2 | -0.04 h (inactive) | 5.83 (inactive) | – | – | -3% (inactive) | 1 (inactive) | 1.3% (inactive) | -1.2 | -6.33% (inactive) | -0.39% (inactive) | 0.93 (inactive) | 0.97 (inactive) | -0.206 (inactive) |
| CC(=O)Oc1ccccc1C(=O)O | 9.8 | 2 | 1.28 | -0.135 h (inactive) | – | 80.4% (inactive) and 75.4% (inactive) and 33.3% (inactive) | 71.3% and 95.3% and 127% | -3% (inactive) | 1 (inactive) | -0.3% (inactive) | 0.2 | – | – | – | – | – |
| CC(C)(Sc1cc(C(C)(C)C)c(O)c(C(C)(C)C)c1)Sc1cc(C(C)(C)C)c(O)c(C(C)(C)C)c1 | -0.51 | 2 | 0.634 | – | 7.33 (inactive) | – | – | – | – | 4.3% (inactive) | 6 | – | – | – | – | – |
| CS(=O)(=O)c1ccc([C@@H](O)[C@@H](CO)NC(=O)C(Cl)Cl)cc1 | 16.7 | 2 | 0.726 | – | 14.4 (inactive) | – | – | – | – | 2.7% (inactive) | 2.3 | – | – | – | – | – |
| Cc1cccc(N(C)C(=S)Oc2ccc3ccccc3c2)c1 | -6.25 | 2 | 0.257 | – | 27.3 (inactive) | – | – | – | – | -0.1% (inactive) | 1.3 | – | – | – | – | – |
| O=C1c2ccccc2C(=O)C1c1ccccc1 | 6.38 | 2 | 0.588 | – | 8.58 (inactive) | – | – | – | – | 0.3% (inactive) | 0.6 | – | – | – | – | – |
| CN1C(C(=O)Nc2ccccn2)=C(O)c2sccc2S1(=O)=O | -15.9 | 2 | 0.632 | – | 5.08 (inactive) | – | – | – | – | 0.8% (inactive) | 1 | – | – | – | – | – |
| NC(N)=NS(=O)(=O)c1ccc(N)cc1 | 5.91 | 2 | 1.54 | – | 11.5 (inactive) | – | – | – | – | 0.5% (inactive) | 0.1 | – | – | – | – | – |
